# Measurements from PMC7862700, “An all-to-all approach to the identification of sequence-specific readers for epigenetic DNA modifications on cytosine”.
# Tests used:
# Assay in all cases: DAPPL (digital affinity profiling via proximity ligation, sequencing); 10 mM Tris-HCl pH 7.5, 50 mM NaCl, 1 mM DTT, 4% glycerol, room temperature, 30 min; GST-TFs on glutathione beads, 16-mer random dsDNA library, 0.1% formaldehyde crosslink after washing; high values mean tight binding
# FLI1 = molecular target: T1, FLI1 (Homo sapiens, UniProt Q01543 1-452); conditions: protein: recombinant; tags: N-terminal GST; dsDNA, one strand shown
# T1 sequence: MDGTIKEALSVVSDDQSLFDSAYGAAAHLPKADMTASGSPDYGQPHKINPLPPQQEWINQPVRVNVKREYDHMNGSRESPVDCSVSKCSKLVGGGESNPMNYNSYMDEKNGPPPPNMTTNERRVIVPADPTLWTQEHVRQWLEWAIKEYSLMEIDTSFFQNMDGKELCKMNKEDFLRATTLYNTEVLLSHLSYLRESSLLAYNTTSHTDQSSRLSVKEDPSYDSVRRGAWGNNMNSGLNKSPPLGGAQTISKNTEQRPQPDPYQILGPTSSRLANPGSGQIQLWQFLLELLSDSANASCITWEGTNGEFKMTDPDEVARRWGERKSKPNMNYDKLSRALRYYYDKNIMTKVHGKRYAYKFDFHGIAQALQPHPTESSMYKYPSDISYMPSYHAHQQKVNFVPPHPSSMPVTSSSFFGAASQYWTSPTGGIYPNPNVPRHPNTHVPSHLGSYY
# Outline: (§1)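 GST fusions of human transcription factors were expressed in yeast and captured with glutathione beads. Once given DNA barcodes and pooled alongside a tag-only sample, they were incubated for 30 min at room temperature with 200 nmole of a random double-stranded 16-mer DNA library in Tris/NaCl/DTT/glycerol buffer, then washed, crosslinked (0.1% formaldehyde), proximity-ligated, PCR-amplified and sequenced on an Illumina NextSeq500. The binding signal of each hexamer is its read frequency for a factor divided by its frequency for the tag-only sample.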
# ELK1 = molecular target: T2, ELK1 (Homo sapiens, UniProt P19419 1-428); conditions: protein: recombinant; tags: N-terminal GST; dsDNA, one strand shown
# T2 sequence: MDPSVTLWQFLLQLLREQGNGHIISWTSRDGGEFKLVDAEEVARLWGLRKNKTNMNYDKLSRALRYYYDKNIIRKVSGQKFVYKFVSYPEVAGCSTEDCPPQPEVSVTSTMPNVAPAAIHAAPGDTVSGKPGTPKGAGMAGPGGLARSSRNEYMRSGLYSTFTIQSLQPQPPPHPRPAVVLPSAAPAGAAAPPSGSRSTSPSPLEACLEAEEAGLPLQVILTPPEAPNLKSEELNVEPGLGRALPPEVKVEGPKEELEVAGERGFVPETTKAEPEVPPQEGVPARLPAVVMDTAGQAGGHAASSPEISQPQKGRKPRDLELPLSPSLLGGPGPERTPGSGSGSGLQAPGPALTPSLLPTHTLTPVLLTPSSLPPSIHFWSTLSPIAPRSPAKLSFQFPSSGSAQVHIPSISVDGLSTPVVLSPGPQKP
# Outline: as §1
# GABPA = molecular target: T3, GABPA (Homo sapiens, UniProt Q06546 1-454); conditions: protein: recombinant; tags: N-terminal GST; dsDNA, one strand shown
# T3 sequence: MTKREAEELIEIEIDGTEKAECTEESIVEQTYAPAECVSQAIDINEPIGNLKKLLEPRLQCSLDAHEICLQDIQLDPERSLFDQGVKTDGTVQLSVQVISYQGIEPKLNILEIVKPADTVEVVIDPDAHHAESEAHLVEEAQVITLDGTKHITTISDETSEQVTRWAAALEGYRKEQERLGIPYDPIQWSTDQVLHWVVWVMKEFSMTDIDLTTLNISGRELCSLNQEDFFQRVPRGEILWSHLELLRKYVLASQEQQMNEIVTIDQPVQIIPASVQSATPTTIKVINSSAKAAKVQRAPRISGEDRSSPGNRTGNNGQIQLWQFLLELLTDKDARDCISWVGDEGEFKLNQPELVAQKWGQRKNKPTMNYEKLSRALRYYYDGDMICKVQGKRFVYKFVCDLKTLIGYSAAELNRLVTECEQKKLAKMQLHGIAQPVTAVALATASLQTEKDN
# Outline: as §1
# ERG = molecular target: T4, ERG (Homo sapiens, UniProt P11308 1-479); conditions: protein: recombinant; tags: N-terminal GST; dsDNA, one strand shown
# T4 sequence: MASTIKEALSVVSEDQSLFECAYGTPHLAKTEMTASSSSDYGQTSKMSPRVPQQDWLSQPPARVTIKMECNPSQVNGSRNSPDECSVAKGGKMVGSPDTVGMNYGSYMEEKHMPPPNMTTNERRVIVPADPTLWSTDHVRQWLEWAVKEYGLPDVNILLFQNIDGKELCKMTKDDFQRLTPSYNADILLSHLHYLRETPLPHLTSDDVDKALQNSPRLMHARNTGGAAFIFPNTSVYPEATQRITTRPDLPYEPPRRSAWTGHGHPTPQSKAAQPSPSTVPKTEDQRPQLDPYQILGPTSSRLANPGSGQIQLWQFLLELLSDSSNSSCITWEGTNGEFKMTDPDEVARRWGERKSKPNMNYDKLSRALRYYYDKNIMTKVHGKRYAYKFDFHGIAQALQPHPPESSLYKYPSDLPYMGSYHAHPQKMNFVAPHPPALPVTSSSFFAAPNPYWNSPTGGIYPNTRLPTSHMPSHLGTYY
# Outline: as §1
# ELF1 = ELF1 (Homo sapiens, UniProt P32519 1-619); conditions: protein: recombinant; tags: N-terminal GST; dsDNA, one strand shown
# ELF1, sequence (P32519 whole entry): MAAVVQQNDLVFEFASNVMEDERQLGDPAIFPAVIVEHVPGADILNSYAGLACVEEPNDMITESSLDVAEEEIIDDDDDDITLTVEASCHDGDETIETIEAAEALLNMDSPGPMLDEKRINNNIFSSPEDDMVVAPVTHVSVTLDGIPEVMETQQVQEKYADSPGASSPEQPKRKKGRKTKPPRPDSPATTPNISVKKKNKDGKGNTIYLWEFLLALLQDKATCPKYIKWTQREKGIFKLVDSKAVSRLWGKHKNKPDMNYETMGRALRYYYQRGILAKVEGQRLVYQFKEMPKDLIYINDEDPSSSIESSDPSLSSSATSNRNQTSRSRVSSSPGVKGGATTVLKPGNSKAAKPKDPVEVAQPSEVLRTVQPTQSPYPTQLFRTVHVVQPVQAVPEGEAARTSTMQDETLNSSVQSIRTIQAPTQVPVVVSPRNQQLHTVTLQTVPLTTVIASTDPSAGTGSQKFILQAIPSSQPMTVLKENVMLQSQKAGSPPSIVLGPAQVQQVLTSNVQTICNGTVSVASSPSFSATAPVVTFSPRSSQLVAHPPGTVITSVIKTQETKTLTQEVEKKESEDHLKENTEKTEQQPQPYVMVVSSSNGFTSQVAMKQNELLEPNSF
# Outline: as §1
# EHF = molecular target: T5, EHF (Homo sapiens, UniProt Q9NZC4 1-300); conditions: protein: recombinant; tags: N-terminal GST; dsDNA, one strand shown
# T5 sequence: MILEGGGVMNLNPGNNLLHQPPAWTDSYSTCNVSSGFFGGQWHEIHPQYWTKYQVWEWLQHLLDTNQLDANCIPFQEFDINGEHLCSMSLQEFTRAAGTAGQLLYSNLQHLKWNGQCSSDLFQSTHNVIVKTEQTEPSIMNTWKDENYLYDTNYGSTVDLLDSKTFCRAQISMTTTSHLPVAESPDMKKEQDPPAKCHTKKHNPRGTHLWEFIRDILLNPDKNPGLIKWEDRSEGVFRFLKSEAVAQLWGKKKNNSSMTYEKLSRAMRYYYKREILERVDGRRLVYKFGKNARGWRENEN
# Outline: as §1
# SPI1 = SPI1 (Homo sapiens, UniProt P17947 1-270); conditions: protein: recombinant; tags: N-terminal GST; dsDNA, one strand shown
# Outline: as §1
# SPIB = SPIB (Homo sapiens, UniProt Q01892 1-262); conditions: protein: recombinant; tags: N-terminal GST; dsDNA, one strand shown
# SPIB, sequence (Q01892 whole entry): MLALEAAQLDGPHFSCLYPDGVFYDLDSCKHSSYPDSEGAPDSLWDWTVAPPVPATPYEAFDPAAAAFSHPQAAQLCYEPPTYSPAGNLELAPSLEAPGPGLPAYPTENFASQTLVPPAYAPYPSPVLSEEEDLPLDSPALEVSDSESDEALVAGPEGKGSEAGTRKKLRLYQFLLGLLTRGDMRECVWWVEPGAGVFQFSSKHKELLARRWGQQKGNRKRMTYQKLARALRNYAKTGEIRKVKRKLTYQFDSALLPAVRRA
# Outline: as §1
# ELK3 = molecular target: T6, ELK3 (Homo sapiens, UniProt P41970 1-407); conditions: protein: recombinant; tags: N-terminal GST; dsDNA, one strand shown
# T6 sequence: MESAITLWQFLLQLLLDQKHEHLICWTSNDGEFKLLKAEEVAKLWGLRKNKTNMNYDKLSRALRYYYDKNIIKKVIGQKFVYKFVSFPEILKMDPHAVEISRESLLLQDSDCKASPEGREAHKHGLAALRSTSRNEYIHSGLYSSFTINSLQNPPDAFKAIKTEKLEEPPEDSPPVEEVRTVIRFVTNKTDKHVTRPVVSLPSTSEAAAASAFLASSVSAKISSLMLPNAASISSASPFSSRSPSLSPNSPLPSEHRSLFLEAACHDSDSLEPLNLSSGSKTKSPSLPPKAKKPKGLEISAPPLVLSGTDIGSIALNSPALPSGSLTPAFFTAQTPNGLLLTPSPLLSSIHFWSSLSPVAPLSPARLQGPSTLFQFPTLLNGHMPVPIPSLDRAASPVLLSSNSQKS
# Outline: as §1
# FEV = molecular target: T7, FEV (Homo sapiens, UniProt Q99581 1-238); conditions: protein: recombinant; tags: N-terminal GST; dsDNA, one strand shown
# T7 sequence: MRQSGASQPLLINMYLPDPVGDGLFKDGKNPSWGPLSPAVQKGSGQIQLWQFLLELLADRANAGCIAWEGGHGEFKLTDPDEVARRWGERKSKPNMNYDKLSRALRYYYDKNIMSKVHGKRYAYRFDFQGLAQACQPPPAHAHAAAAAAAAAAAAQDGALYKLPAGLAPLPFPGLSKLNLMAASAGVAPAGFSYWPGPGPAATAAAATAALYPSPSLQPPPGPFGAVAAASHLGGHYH
# Outline: as §1
# ETV5 = ETV5 (Homo sapiens, UniProt P41161 1-510); conditions: protein: recombinant; tags: N-terminal GST; dsDNA, one strand shown
# ETV5, sequence (P41161 whole entry): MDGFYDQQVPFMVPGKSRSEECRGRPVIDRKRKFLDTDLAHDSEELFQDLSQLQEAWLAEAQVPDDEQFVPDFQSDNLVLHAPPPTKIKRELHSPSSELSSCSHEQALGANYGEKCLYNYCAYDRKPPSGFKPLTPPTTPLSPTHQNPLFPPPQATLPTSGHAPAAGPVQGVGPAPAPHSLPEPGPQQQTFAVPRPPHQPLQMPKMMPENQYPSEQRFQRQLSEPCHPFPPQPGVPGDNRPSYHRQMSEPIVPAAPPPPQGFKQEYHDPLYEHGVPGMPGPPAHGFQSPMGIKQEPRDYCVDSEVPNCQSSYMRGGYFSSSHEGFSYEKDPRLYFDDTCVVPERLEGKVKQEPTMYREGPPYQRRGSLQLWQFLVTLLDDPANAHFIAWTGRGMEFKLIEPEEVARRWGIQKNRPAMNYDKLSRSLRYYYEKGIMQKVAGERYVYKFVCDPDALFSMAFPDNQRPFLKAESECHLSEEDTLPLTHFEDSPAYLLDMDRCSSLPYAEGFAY
# Outline: as §1
# HSF1 = HSF1 (Homo sapiens, UniProt Q00613 1-529); conditions: protein: recombinant; tags: N-terminal GST; chain copies: 3; dsDNA, one strand shown
# HSF1, sequence (Q00613 whole entry): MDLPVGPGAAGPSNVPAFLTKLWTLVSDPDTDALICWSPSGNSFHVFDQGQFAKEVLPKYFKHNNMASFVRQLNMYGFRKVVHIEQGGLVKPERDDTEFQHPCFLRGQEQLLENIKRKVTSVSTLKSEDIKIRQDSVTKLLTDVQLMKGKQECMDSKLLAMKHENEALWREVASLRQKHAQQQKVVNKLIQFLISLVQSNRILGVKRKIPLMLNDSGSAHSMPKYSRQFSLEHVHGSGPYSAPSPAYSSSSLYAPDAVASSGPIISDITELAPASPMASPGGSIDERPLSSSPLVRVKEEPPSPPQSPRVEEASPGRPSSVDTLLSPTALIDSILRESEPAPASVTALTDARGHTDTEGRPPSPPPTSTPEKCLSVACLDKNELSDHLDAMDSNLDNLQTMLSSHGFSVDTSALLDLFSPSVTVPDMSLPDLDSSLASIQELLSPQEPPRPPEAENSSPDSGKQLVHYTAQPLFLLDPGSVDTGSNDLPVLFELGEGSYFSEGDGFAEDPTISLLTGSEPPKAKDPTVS
# Outline: as §1
# SPIC = molecular target: T8, SPIC (Homo sapiens, UniProt Q8N5J4 1-248); conditions: protein: recombinant; tags: N-terminal GST; dsDNA, one strand shown
# T8 sequence: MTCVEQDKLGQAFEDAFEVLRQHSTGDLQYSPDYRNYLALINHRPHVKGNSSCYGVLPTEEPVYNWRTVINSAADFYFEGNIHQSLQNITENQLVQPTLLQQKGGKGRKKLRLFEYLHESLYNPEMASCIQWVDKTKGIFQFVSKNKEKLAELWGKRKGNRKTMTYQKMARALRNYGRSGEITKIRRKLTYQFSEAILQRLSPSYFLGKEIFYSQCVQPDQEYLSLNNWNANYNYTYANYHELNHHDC
# Outline: as §1
# ELF4 = ELF4 (Homo sapiens, UniProt Q99607 1-663); conditions: protein: recombinant; tags: N-terminal GST; dsDNA, one strand shown
# ELF4, sequence (Q99607 whole entry): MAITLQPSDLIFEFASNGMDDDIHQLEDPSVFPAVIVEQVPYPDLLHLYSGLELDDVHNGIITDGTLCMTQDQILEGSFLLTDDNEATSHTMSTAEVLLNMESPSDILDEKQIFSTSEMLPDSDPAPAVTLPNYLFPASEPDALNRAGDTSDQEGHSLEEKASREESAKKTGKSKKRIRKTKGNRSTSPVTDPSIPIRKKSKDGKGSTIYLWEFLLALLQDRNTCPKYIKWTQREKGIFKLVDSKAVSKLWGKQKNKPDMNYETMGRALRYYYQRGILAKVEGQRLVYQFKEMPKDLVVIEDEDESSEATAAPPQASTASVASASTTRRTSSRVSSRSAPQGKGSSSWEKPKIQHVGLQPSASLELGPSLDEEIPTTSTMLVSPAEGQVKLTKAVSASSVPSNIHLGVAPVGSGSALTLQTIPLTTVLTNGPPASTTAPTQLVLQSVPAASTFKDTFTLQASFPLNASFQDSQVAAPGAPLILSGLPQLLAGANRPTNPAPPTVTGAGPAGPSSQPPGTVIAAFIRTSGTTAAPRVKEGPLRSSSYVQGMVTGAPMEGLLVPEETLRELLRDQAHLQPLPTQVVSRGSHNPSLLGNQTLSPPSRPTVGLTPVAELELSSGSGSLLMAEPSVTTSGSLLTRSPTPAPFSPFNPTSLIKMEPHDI
# Outline: as §1
# ELK4 = molecular target: T9, ELK4 (Homo sapiens, UniProt P28324-2 1-405); conditions: protein: recombinant; tags: N-terminal GST; dsDNA, one strand shown
# T9 sequence: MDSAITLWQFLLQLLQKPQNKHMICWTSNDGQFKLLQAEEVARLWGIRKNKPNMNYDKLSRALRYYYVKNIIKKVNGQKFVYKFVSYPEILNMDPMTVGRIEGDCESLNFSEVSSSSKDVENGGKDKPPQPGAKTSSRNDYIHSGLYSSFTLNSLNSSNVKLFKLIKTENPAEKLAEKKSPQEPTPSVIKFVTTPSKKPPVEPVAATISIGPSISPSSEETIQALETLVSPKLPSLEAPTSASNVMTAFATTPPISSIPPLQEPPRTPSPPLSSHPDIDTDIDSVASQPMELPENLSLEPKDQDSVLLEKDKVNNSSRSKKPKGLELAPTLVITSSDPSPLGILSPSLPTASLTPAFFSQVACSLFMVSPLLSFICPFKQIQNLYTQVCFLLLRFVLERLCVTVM
# Outline: as §1
# ETV2 = molecular target: T10, ETV2 (Homo sapiens, UniProt O00321 1-342); conditions: protein: recombinant; tags: N-terminal GST; dsDNA, one strand shown
# T10 sequence: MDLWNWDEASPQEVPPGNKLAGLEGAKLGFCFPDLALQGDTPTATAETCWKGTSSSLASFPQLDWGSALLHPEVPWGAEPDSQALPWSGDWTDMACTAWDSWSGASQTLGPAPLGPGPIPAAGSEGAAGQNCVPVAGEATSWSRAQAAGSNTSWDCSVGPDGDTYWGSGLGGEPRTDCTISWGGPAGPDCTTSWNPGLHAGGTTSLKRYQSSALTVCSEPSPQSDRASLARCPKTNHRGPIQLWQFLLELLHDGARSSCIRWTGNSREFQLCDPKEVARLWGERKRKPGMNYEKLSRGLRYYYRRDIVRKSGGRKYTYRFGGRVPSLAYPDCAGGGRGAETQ
# Outline: as §1
# ELF3 = molecular target: T11, ELF3 (Homo sapiens, UniProt P78545 1-371); conditions: protein: recombinant; tags: N-terminal GST; dsDNA, one strand shown
# T11 sequence: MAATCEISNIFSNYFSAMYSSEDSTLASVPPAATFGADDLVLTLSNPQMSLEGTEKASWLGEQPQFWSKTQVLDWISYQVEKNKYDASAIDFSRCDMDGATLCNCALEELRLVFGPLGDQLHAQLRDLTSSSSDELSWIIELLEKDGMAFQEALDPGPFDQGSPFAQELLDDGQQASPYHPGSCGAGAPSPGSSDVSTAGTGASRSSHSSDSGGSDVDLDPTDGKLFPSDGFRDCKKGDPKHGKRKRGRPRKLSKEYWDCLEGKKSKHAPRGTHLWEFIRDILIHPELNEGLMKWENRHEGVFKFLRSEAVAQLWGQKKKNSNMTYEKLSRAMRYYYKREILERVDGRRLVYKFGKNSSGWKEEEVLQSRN
# Outline: as §1
# CRX = CRX (Homo sapiens, UniProt O43186 1-299); conditions: protein: recombinant; tags: N-terminal GST; dsDNA, one strand shown
# CRX, sequence (O43186 whole entry): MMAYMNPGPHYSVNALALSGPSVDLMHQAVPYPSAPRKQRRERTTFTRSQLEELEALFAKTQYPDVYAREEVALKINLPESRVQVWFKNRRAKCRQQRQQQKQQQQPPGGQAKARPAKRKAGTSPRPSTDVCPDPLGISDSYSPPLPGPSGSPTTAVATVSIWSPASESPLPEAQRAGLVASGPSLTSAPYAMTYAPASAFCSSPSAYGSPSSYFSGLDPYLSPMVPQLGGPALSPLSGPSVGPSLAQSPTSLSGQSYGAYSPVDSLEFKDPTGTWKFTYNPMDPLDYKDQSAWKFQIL
# Outline: as §1
# ETV1 = ETV1 (Homo sapiens, UniProt P50549 1-477); conditions: protein: recombinant; tags: N-terminal GST; dsDNA, one strand shown
# ETV1, sequence (P50549 whole entry): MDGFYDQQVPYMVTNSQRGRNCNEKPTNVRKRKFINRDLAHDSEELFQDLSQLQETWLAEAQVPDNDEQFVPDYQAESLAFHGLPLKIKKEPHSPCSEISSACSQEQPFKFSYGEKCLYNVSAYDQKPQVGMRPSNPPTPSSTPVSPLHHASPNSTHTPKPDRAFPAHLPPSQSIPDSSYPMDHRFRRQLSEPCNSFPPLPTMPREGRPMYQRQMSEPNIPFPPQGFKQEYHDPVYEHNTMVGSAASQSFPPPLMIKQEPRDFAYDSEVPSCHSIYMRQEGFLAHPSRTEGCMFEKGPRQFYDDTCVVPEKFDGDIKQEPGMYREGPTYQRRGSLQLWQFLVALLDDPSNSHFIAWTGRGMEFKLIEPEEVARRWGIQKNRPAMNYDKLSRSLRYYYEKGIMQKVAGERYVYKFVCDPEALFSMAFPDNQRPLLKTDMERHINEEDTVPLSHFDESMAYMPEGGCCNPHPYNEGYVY
# Outline: as §1
sequence,measurement,setting,value
AATCAC,binding signal,FLI1,"1.03 fold enrichment (6-mer frequency, TF over GST control)"
same,binding signal,ELK1,"1.08 fold enrichment (6-mer frequency, TF over GST control)"
same,binding signal,GABPA,"1.15 fold enrichment (6-mer frequency, TF over GST control)"
same,binding signal,ERG,"1.08 fold enrichment (6-mer frequency, TF over GST control)"
same,binding signal,ELF1,"1.14 fold enrichment (6-mer frequency, TF over GST control)"
same,binding signal,EHF,"1.08 fold enrichment (6-mer frequency, TF over GST control)"
same,binding signal,SPI1,"1.12 fold enrichment (6-mer frequency, TF over GST control)"
same,binding signal,SPIB,"1.07 fold enrichment (6-mer frequency, TF over GST control)"
same,binding signal,ELK3,"1.12 fold enrichment (6-mer frequency, TF over GST control)"
same,binding signal,FEV,"1.09 fold enrichment (6-mer frequency, TF over GST control)"
same,binding signal,ETV5,"1.14 fold enrichment (6-mer frequency, TF over GST control)"
same,binding signal,HSF1,"1.08 fold enrichment (6-mer frequency, TF over GST control)"
same,binding signal,SPIC,"1.08 fold enrichment (6-mer frequency, TF over GST control)"
same,binding signal,ELF4,"1.09 fold enrichment (6-mer frequency, TF over GST control)"
same,binding signal,ELK4,"1.11 fold enrichment (6-mer frequency, TF over GST control)"
same,binding signal,ETV2,"1.18 fold enrichment (6-mer frequency, TF over GST control)"
same,binding signal,ELF3,"1.12 fold enrichment (6-mer frequency, TF over GST control)"
same,binding signal,CRX,"1.3 fold enrichment (6-mer frequency, TF over GST control)"
same,binding signal,ETV1,"1.08 fold enrichment (6-mer frequency, TF over GST control)"
